Reference: paper PMC13494018

B1: d4r2_design_ppi_327_dldesign_0_cycle0_af2pred (protein)
chain: SQEVIQAKGKIQAAKEQAEAMKEAIEKKPKSPEELERALERLKRLEEEAKEAAKKAGEEVKEEYEEAKKAIEEAKKAAEENRK
B2: d4r3_design_ppi_39_dldesign_0_cycle0_af2pred (protein)
chain: DYEKKLKEEMEKYKKEAEKAAADPGAMYQKVLEGKAAADGIVNIAKEEAEEKGDEELKKKAEEAKKKAEEAIKEMKAKADAAAAA
B3: d4r3_design_ppi_107_dldesign_0_cycle1_af2pred (protein)
chain: SAAAKEAAEKQEGRFEADLYEVKAKNAAEKYKDDKKKQAEVLEKIAEEAKKKAKEASPVIAKGYKEGAKVAEKLAKEAKKEA
B4: d4r2_design_ppi_477_dldesign_0_cycle0_af2pred (protein)
chain: EEEKKEKLKKERHELASELARLASLADALGDKELAEKAEKAMELLALDPEKGKEAAKEVKEAAKKRLAAAKAAAA
B5: d4r3_design_ppi_205_dldesign_0_cycle0_af2pred (protein)
chain: SKEEKVKEYLEKAKEALEKMKETAADATAMNANYTEAKYYADKAAKESEEFKEEAEKLKEEAKKAYKEAAAKYAAAKAAAA
B6: d4r3_design_ppi_187_dldesign_0_cycle1_af2pred (protein)
chain: SEEKEEGEIYVKHAKLAIEAGKEEKEAGDYKSAIALAKTAIKEAKRAIENPDEEAKKKGKEKLKEAEKALEEIEKALKEAEEK
B7: d4r2_design_ppi_271_dldesign_0_cycle0_af2pred (protein)
chain: MTKEELEKLKKEVEEAEKLAQEVLKIDKESGEEILKLVTKAKGYAEFAEDALELGSQKAAESFAKKAKEYVKKAEKLAKETLAKAA
B8: d4r2_design_ppi_339_dldesign_0_cycle1_af2pred (protein)
chain: GESTEKAKKIYEEIKKKAEEYKKKAKEAAELLVEKGEEGGKKLKEIEEEAAKELPEVSFQVKAYINTLKEEAEKRRKEKEA
B9: d4r2_design_ppi_310_dldesign_0_cycle1_af2pred (protein)
chain: AVEKALKIIEETEKEAKEAFEKNPETGLAIAKATYRTAEHLGSKLNKEDAEKLKKKGKEYLEEFEKRYKEKKKELEE
B10: d4r2_design_ppi_419_dldesign_0_cycle0_af2pred (protein)
chain: DEEKEELKKKIEEAKKKVEEAKKLAEKTSEEVKKLTKEAETEIALAEGYLDNGAAIELAKKKAEEGLKLADEALKLAEKILKEKE
B11: d4r3_design_ppi_53_dldesign_0_cycle1_af2pred (protein)
chain: MDPEVTKKKEAEVEAAGDVKLEGIKYLEEAKKLAKEDKEKGRKLLEEAAKEFKERAKEYEKEGKKIAARYAKEEAKKLEELAKEL
B12: d4r3_design_ppi_43_dldesign_0_cycle1_af2pred (protein)
chain: SLIEEMKKELEELVKKAEAASPAEAPWYAQEARSYGKYYSEKVEKEGNPEEAKKAKEIAEKLSEEARKIAEKKR
B13: d4r3_design_ppi_225_dldesign_0_cycle0_af2pred (protein)
chain: AEDAALAKQAAAKLAEARQKANEALQYAKNGNVEEAKKSLEEAKAALAEAKALAAKASPETQAKAQKALDGVEKRIAEAEKAIKEK
B14: d4r2_design_ppi_295_dldesign_0_cycle1_af2pred (protein)
chain: MAEEAAKAVKNRAERLAKEFPEAAPVMKAVAEEAKKKLEEAKGKSPTEIANVAQDYQAEATAKYAEVKRETEKKLAA
B15: d4r2_design_ppi_335_dldesign_0_cycle1_af2pred (protein)
chain: GAVTEALDKVLELSEKAIELAEKALKAAKEDKEEAKKYLEKAREKVKEAEKLAKESGSKAGKSIARNTKEYVEKKEKEIKEII
B16: d4r3_design_ppi_32_dldesign_0_cycle1_af2pred (protein)
chain: AEEKAKEAKELAEKAKKTAKEAKELGDEEAAKLAEEGAKDAEEASKIFESGASPAEQADAMAKYRSGKAYNDLAEKRIKEKKK
B17: d4r3_design_ppi_27_dldesign_0_cycle1_af2pred (protein)
chain: AEEKAKRMEKKAKEIAEEAKELKKNAPKLDPEEAEKKARLLLGRAEGLLEQAKFGGLPEKVEKAAKEAVKAAKEALKVAKELKEK
B18: d4r2_design_ppi_432_dldesign_0_cycle1_af2pred (protein)
chain: EEEEKKKAEEEAKKVAELALKDPEAGAKAAKEMLPWSAEGLEALAKALAEAAKKAAKEDPEKAEKIKKVYNDAASAALRAEAKEERKA
B19: d4r3_design_ppi_225_dldesign_0_cycle1_af2pred (protein)
chain: AADAALAAAAAEELAKARSLATEALLYAKKGKVEEAKKLLEEAEKALKKAEELAAAASPEVQARAKKAIEGVKKKIEEAKKAIKEK
B20: d4r3_design_ppi_139_dldesign_0_cycle1_af2pred (protein)
chain: SMMDEVAKKREKKLIEESTAAAKAALAEAKAIAAGADTPENRAARAAAAEKAIANARIAGGALGKEEGEKLVSEVEAAVKA
B21: d4r2_design_ppi_378_dldesign_0_cycle0_af2pred (protein)
chain: MEEERQKKAEEELKKAKEAVEEGIKYAKEGNIMEANAKLSEARVHAEKAKKLDPETGKEIEKLVEEARKKIKEIAEK
B22: d4r2_design_ppi_432_dldesign_0_cycle0_af2pred (protein)
chain: AEEELKEAERKAKEVAKLAMEDPEAGAKEAEKMSEGSAEALEALAKELKKAAKEAEKEDKEKAEKIKKIYNKAAAAALRAEALADNAA
B23: d4r3_design_ppi_140_dldesign_0_cycle0_af2pred (protein)
chain: ATEEQKLKAEAAALGGLYVFSPEGGKRRLERIKEELEEEAERYKEENPEKGPEYEKELREKFETLKELMEKEAAEIKA
B24: d4r2_design_ppi_363_dldesign_0_cycle1_af2pred (protein)
chain: GLAEAEKKQKELEEKSTKEYIEKVIKESKKKAKELKKKGEEAKKYAEKIEAEVEKAEKATLDEAIEYTSKARKLVEEAEKKL
B25: d4r2_design_ppi_190_dldesign_0_cycle1_af2pred (protein)
chain: MEVEKTAKEAVEAVKAKSPKAAPKMEEAKKAAIEAAKLGKKEEALELLTKAKKAAEAGNVAEAIAYANEAIWLGEKLKK
B26: d4r2_design_ppi_363_dldesign_0_cycle0_af2pred (protein)
chain: SLEEAKKSQEELQKKSTEKWLETQIKEAEKKAKEFKSLGEEAKKKAEEILKEVEKAKASTPEEGLEHAAKAAKIIEEAEKKL
B27: d4r2_design_ppi_319_dldesign_0_cycle0_af2pred (protein)
chain: EEEEKESERLAEEARRAAEEARRRIREAAERSAEAAREALEEARRRMEELIKEAKKHKKAYAVAAGEAERVLHFGEAALARREAAE
B28: d4r2_design_ppi_407_dldesign_0_cycle0_af2pred (protein)
chain: MEEKKNKAKQFAFSEFMKAAAAAPPELRPKIEEAMDKTLEALDESFDKAIKVAEEVAKLPIAKKYAEKAKKFIEEQKK
B29: d4r3_design_ppi_206_dldesign_0_cycle1_af2pred (protein)
chain: SPEERELAARAQEEAALAKGMKIVVKNNPKSEKAIKDAEETAKEALEAAERIEKLENPTPEAKAAAERARKEAEELLKEVKKAK
B30: d4r2_design_ppi_226_dldesign_0_cycle0_af2pred (protein)
chain: SELEEEAKKVAEEARELAKEAEEAAEKILKEKNNLKEAGTLYAQSAQAKQAAEAVELNPEKAEEARERLKKAKERMKEAVKKAE
B31: d4r2_design_ppi_460_dldesign_0_cycle0_af2pred (protein)
chain: EELKKLTEEALKKAEEAEKKAKELIKEGKTTPLVKKALEAAEKAEAASISPERALEYAKKAEELYKKAIEEIK
B32: d4r2_design_ppi_226_dldesign_0_cycle1_af2pred (protein)
chain: MELEKKAKEVAKEAKEKAEEAEKAAEEILKKKKAIKEAGTLYSASERFKQVAEAAELDPSKAEEGRKVMERLKERAEKAVKEAE
B33: d4r2_design_ppi_171_dldesign_0_cycle1_af2pred (protein)
chain: ANEAEAEKYYAEGEQKMILGDTAYEMGKKKGPIFYKIAAEEYKEAAELYKEAAKLASPEKAKEYKEKAKEAEEKSKEAKKKGEE
B34: d4r2_design_ppi_159_dldesign_0_cycle1_af2pred (protein)
chain: ELEEEAKKAKEVAEKLKKFNLESRLEADEIEAKSKAALREGKENNEEAKKEGLKKVKEQLKKAEELLKKL
B35: d4r3_design_ppi_205_dldesign_0_cycle1_af2pred (protein)
chain: DLDAKAQALLDQAKEALAQMQATAADTVAYLSQATDAKYYARKAAKLDPKFKPQADALIAQLDAALAAAKAAYQAAKAAAA
B36: d4r2_design_ppi_407_dldesign_0_cycle1_af2pred (protein)
chain: SEEAKIKAKQYTSSLFTKAYLKASPETAPKIEEALEKAFEAIDKSFDEAIAVMKELAELPEAKEEAEKAEKFVAEQKK
B37: d4r2_design_ppi_335_dldesign_0_cycle0_af2pred (protein)
chain: SKVTEDQDKIIELSNKAVEKAEKALEAAKKDKEEAKKYLEEAEKLVEEAEKLAKESGSKAGRAIARNTKEYLEKKKKEIEELL
B38: d4r2_design_ppi_327_dldesign_0_cycle1_af2pred (protein)
chain: DETVIQAKATIESAKERAEHIKKAIKEKPKTKEELKKAKKILEELEKKAEEAYKKAGEAVKEEYEKAKKAIKEAKKEAEKNLK

target: VTCN1, Q7Z7D3
Sequence (Q7Z7D3 whole entry): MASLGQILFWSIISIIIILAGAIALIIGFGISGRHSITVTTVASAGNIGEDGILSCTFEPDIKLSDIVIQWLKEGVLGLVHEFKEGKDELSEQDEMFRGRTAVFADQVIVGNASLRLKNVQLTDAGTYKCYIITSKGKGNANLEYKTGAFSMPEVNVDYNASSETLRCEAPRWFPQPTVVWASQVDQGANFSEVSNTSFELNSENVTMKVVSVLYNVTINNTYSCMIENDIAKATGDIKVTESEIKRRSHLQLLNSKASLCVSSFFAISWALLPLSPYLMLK

Binding in a display sort, inactive:
B1 not found, B2 not found, B3 not found, B4 not found, B5 not found, B6 not found, B7 not found, B8 not found, B9 not found, B10 not found, B11 not found, B12 not found, B13 not found, B14 not found, B15 not found, B16 not found, B17 not found, B18 not found, B19 not found, B20 not found, B21 not found, B22 not found, B23 not found, B24 not found, B25 not found, B26 not found, B27 not found, B28 not found, B29 not found, B30 not found, B31 not found, B32 not found, B33 not found, B34 not found, B35 not found, B36 not found, B37 not found, B38 not found
